TDP1 inh = inhibitors of human tyrosyl-DNA phosphodiesterase TDP1; Q9NUW8; recombinant TDP1, AlphaScreen DNA substrate cleavage; Potency, µM (doses to about 130 µM), for inactives: at the highest dose activity change, negative = inhibition, usual class: inhibitors; 350,000 compounds, 0.28% hits; also: nearly all actives have a fitted effect of over 40% in size
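Recombinant human Tdp1 (E. coli-expressed, 1 nM final) preincubated with compounds 15 min at room temperature, then 5'-biotin/3'-phosphotyrosine-FITC DNA substrate (15 nM final) added for 5 min. AlphaScreen beads (10 ug/ml final) added 10 min; cleavage lowers signal.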
KAT2A inh = inhibitors of human GCN5L2 histone acetyltransferase | Q92830 | GCN5L2 HAT assay, ThioGlo1 CoA-SH fluorescence | Potency, µM (doses to about 58.9 µM), without a hit: at the top dose activity change, negative = inhibition, hits mostly inhibitors | 390,000 compounds, 0.21% hits
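Compounds, pin-transferred from DMSO stocks, meet 20nM GCN5L2 for 15 min before the reaction begins with H3(1-25) peptide (75uM) and acetyl-CoA (70uM). Thiol-reactive ThioGlo1 reports CoA release over 20 min at room temperature.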
VDR inh = vitamin D3 receptor (human) inhibition; AID 504847; Potency, µM, without a hit: max response, negative = inhibition, most hits filed as inhibitors; VDR-SRC2-3 peptide fluorescence polarization, 2 h; P11473; 400,000 compounds, 0.93% hits
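Fluorescence polarization assay measuring small-molecule disruption of VDR binding to the coregulator peptide SRC2-3. Compounds were pin-transferred (23 nl) into the reagent mix and incubated 2 h at room temperature before reading.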
DT40 TDP1 CPT = DT40-hTDP1 cell growth loss with CPT; Potency, µM (doses to about 46.2 µM), without a hit: top-dose activity change, negative = growth inhibition, usual class: inhibitors; chicken DT40 Tdp1-/-;hTDP1 cells + 20 nM CPT, ATP luminescence, 48 h; 420,000 compounds, 12% hits; also: nearly all actives have a fitted effect of over 55% in size
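Chicken DT40 Tdp1-/- cells complemented with human TDP1, 400 cells/well, exposed to compounds plus 20 nM camptothecin for at least 48 h at 37 C; viability read as ATP content by CellTiter-Glo luminescence.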
PLK1 PBD inh = inhibitors of human PLK1 polo-box domain binding. Plk1 PBD binding of FITC phosphopeptide, fluorescence polarization. Potency, µM, inactives show max response, negative = inhibition, hits mostly inhibitors. 360,000 compounds, 2.8% hits. AID 720504; also: series mostly up to about 57 µM; nearly all actives have a fitted effect of over 65% in size
TDP1 cell noCPT = qHTS for Inhibitors of human tyrosyl-DNA phosphodiesterase 1 (TDP1): qHTS in cells in absence of CPT. DT40 Tdp1-/- hTDP1 cells, no CPT, ATP luminescence, 48 h. Potency, µM (doses to about 46.2 µM), for the others: at the highest dose activity change, negative = growth inhibition, usual class: inhibitors. 420,000 compounds, 15% hits. AID 686978, 2013; also: nearly all actives have a fitted effect of over 55% in size
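Chicken DT40 Tdp1-/- cells stably complemented with human TDP1 were seeded at 400 cells/well with DMSO in place of 20 nM camptothecin. After compound pinning, cells grew at least 48 hr at 37 °C; viability read by CellTiter-Glo luminescence.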
* = called active by the depositor; ? = inconclusive; · = no result shown; [ ] = remark or other dose. Rows were chosen to be rich in hits. Some 18% of all compounds tested hit in one or more screens of this group. Calls follow the shape of the dose curve; as a rule, active = well fitted curve in the direction sought with a large enough effect; inconclusive = small, poorly fitted or top-dose-only effect, or another doubt; inactive = no such curve, though single readings can be large; an effect the other way counts as inactive or inconclusive. % is scaled to controls: 0 for no effect and ±100 for the full control effect; potency is read from the fitted curve at half-maximal effect.

SMILES	TDP1 inh	KAT2A inh	VDR inh	DT40 TDP1 CPT	PLK1 PBD inh	TDP1 cell noCPT
COc1ccc(-c2csc(Nc3ccc(Oc4ccccc4)cc3)n2)cc1	·	·	·	18µM*	-2%	16µM*
CC(CC12CC3CC(CC(C3)C1)C2)NCc1ccccc1O (configuration not stated)	·	-5%	10%	15µM*	-13%	16µM*
COc1cccc(-c2ccc3c(c2)C2CC3CCN2C(=O)c2ccc(-c3ccccc3)cc2)c1 (configuration not stated)	·	·	·	?	-3%	18µM*
Cc1ccc(Cl)cc1Nc1nn2c(=O)c3ccc(C(=O)NCc4ccc(F)cc4)cc3nc2s1	3%	-5%	1%	2.1µM*	·	4.6µM*
O=C(NNC(=O)c1c(O)c2ccccc2[nH]c1=O)c1ccccc1	0%	-2%	30%	?	-3%	-16%
Cc1cc(C(=O)Nc2ccc(Br)cc2F)n(-c2ccccc2)n1	·	2%	5%	?	-6%	-12%
COc1ccc(Cc2noc(CN3CCN(c4ccc(Cl)cn4)CC3)n2)cc1OC	3%	-11%	-10%	?	-6%	18µM*
Cc1nc(N2CCN(c3ccccn3)CC2)c2c(C)c(C(=O)Nc3ccc(F)cc3F)sc2n1	4%	-15%	2%	16µM*	0%	13µM*
COc1cccc(C2C([N+](=O)[O-])=C(N)Oc3cc(C)oc(=O)c32)c1 (configuration not stated)	·	-5%	-7%	1%	?	-4%
Cc1ccc(N/N=C2\CS(=O)(=O)N(C)c3ccsc32)cc1	6%	-12%	?	?	-18%	?
C[C@@H]1CCCCO[C@@H](CN(C)S(=O)(=O)c2ccc(F)cc2)[C@@H](C)CN([C@H](C)CO)C(=O)c2cc(NC(=O)c3ccccc3)ccc2O1	·	·	·	?	0%	?
COc1cc(/C=C2/NC(=O)N(CC(=O)Nc3cccc(C)c3)C2=O)ccc1OCC(N)=O	5%	0%	?	?	27µM*	?
CCc1nn(CC(=O)NCCCN(CC(C)C)CC(C)C)c(=O)c2cc3sc(C)cc3n12	0%	-7%	4%	-5%	·	?
N#Cc1ccsc1NC(=O)COC(=O)C1=NNC(=O)CC1	-20%	-24%	0%	-5%	-29%	20%
COC(=O)c1scc(C)c1NC(=O)Cc1ccccc1	-3%	-11%	-1%	9%	2%	-12%
Cc1ccc(-c2c(C)n3c4c(=O)n(C)c(=O)n(C)c4nc3n2CCCO)cc1	8%	2%	0%	·	·	·
Cc1ccc(-c2noc(CCC(=O)Nc3ccc(F)cc3Cl)n2)cc1	-2%	-8%	-26%	-2%	·	?
Cc1cccc(S(=O)(=O)Nc2ccc(C)c3c2OC(C)(C)C3)c1	5%	-9%	-1%	?	2%	?
COc1cc(/C=C(\C#N)c2nc3ccccc3s2)ccc1OCC(=O)Nc1ccccc1	0%	-25%	5%	5.2µM*	16%	4.6µM*
CC(C)c1ccc(S(=O)(=O)NC2CCS(=O)(=O)C2)cc1 (configuration not stated)	1%	-9%	-7%	-11%	-7%	?
CCCN(C(=O)Cn1nc(Cc2cccnc2)c2ccccc2c1=O)c1ccc(C(C)C)cc1	9%	-15%	-16%	23µM*	·	26µM*
CN(C)c1ccc(CNC(=O)c2cccn2-c2nnc(N3CCCCC3)s2)cc1	5%	16%	0%	18µM*	·	16µM*
CCC1CN(C(=O)N2CCC(C(=O)NCc3ccc(OC)cc3OC)CC2)c2cc(C)ccc2O1 (configuration not stated)	4%	-16%	-4%	?	·	18µM*
C(=N\Nc1nc(-c2ccccc2)cs1)/c1ccco1	7%	-9%	-13%	21µM*	-16%	15µM*
Nc1nc(O)c(Sc2ccccc2[N+](=O)[O-])c(=O)[nH]1	-6%[0.0935 µM]	-19%	-10%	-28%	12µM*	-4%
SMILES	TDP1 inh	KAT2A inh	VDR inh	DT40 TDP1 CPT	PLK1 PBD inh	TDP1 cell noCPT
Cc1ccc(Nc2c(-c3ccco3)nc3ccccn23)cc1	-1%	?	-8%	-14%	-7%	?
CC1(C(=O)Nc2ccc(Cl)c(Cl)c2)CCN1C(=O)Cc1ccc(-c2ccccc2)cc1 (configuration not stated)	·	·	·	15µM*	6%	18µM*
O=C(O)C1=C(CSc2nnnn2CS(=O)(=O)O)CS[C@@H]2[C@H](NC(=O)[C@H](O)c3ccccc3)C(=O)N12	·	-16%	40µM*	2%	·	-28%
COc1ccc(OC)c(-c2nnc3n2N=C(c2c(OC)cccc2OC)CS3)c1	10%	·	·	·	·	·
Cc1ccc(C(=O)OCC(=O)NCc2cccs2)cc1S(=O)(=O)N1CCOCC1	2%	-6%	-21%	-15%	-5%	2%
COc1cccc(CNC(=O)C2CCN(C(=O)N(C)C)CC2)c1	3%	-3%	19%	0%	-6%	2%
Cc1ccc(NC(=O)CNc2ccc(OC(C)C)cc2)cc1	10%	?	-2%	?	-7%	23µM*
Cn1c(C(=O)NC2CCCCCC2)cc2c(=O)n(C)c3ccccc3c21	-3%	7%	-4%	15µM*	2%	16µM*
Cc1cc(/C=C2\C(=N)N3C(SCc4ccccc4)=NSC3=NC2=O)c(C)n1Cc1ccccc1	6%	0%	20%	?	-25%	?
CCOC(=O)C1CCCN(C(=O)c2ccc3c(c2)N(C)C(=O)/C(=C/c2ccccc2Cl)S3)C1 (configuration not stated)	4%	-34%	-11%	?	-15%	18µM*
CC(C)NC(=S)NC(=O)c1ccc(-c2ccccc2)cc1	5%	-15%	-30%	23µM*	-2%	16µM*
Cc1ccc(CN2CCOc3ccc(CN4CCN(CCO)CC4)cc3C2)s1	·	·	·	10%	·	-14%
O=C(NCc1cccnc1)c1csc([C@@H]2O[C@H](CO)[C@H](O)[C@H](O)[C@H]2O)n1	·	·	·	5%	-1%	-8%
CC(=O)/C(N=Nc1cc2c(cc1[N+](=O)[O-])OCCO2)=C(\C)O	-3%	-5%	?	?	?	26µM*
Cc1ccc(-n2ncc(C(=O)N3CCN(c4ccccn4)CC3)c2C2CCN(C(=O)OC(C)(C)C)CC2)cc1	4%	24%	20%	?	·	?
O=c1cc(O)c2sc(Nc3ccc(Cl)c(F)c3)nc2[nH]1	·	-23%	?	5.2µM*	-3%	4.6µM*
CCOC(=O)C1(C)CCN1C(=O)c1ccc(SC(F)(F)F)cc1 (configuration not stated)	·	·	·	18µM*	-6%	?
O=C(NC(=S)NCCc1ccccc1)C1CCCCC1	3%	2%	-3%	3%	-11%	-24%
CCc1ccccc1Nc1nn2c(=O)c3ccc(C(=O)NCCc4ccccc4)cc3nc2s1	0%	1%	18%	10µM*	·	23µM*
COc1cc(/C=C/C(=O)OCC(=O)c2ccc(OC(F)F)cc2)ccc1O	-1%	-25%	-2%	?	-3%	15µM*
O=C(Cc1ccccc1[N+](=O)[O-])OCc1cccc([N+](=O)[O-])c1	·	-1%	·	·	·	·
CC(C)C[C@@H](CO)N1CCN(Cc2cccc(C#N)c2)CCC1=O	·	-2%	1%	-12%	3%	-6%
